Bioassay records as filed in PubChem.
Most compounds without a hit are left out; they make up all but 1.3% or so of the library.
TNAP act DEA: human TNAP enzyme activators, primary screen, biochemical, luminescent, intermediate phosphate acceptor level | AID 813, 2007 | 64,000 tested, under 10 active | purified TNAP, CDP-star luminescence, 100 mM DEA, 30 min; active compounds read high; scale: 0 levamisole-inhibited, 1 vehicle-only enzyme | activation factor at 20 µM | Alkaline phosphatase, tissue-nonspecific isozyme (Homo sapiens), P05186;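 active means activation factor of at least 2 at 20 µM, relative to controls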
PLAP activator: PLAP enzyme activators, biochemical, luminescence, HTS; Alkaline phosphatase, placental type (Homo sapiens), P05187; purified PLAP enzyme, luminescent substrate read-out; active compounds read high; activation fold at 20 µM; 96,000 tested, 1.2% active; in the data active means activation fold above about 2
Target sequence (P05187 whole entry, looked up): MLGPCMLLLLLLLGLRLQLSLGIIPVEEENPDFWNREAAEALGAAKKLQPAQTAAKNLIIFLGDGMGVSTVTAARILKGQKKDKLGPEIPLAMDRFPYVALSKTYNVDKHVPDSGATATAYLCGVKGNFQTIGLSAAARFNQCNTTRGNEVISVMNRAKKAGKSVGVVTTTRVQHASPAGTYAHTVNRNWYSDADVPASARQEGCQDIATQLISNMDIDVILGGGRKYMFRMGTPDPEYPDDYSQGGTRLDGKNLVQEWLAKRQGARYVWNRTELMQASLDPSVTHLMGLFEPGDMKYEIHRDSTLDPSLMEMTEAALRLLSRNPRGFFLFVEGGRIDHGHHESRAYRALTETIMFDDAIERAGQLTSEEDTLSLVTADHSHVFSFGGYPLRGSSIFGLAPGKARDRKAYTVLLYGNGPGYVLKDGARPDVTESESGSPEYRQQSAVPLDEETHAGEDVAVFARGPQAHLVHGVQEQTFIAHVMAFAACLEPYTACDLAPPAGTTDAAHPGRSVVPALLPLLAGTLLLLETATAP
E coli WT exp: growth inhibitors of wild-type E. coli, primary screen, strain BW25113, expanded library, OD600. OD600 absorbance. 98,000 tested, 0.15% active. AID 710, 2007. growth inhibition, % at 100 µM;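 active means growth inhibition above about 50% at one test dose, limit read from the data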;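 further: growth measured after 20 h incubation at 37 °C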
HePTP inhibitor: inhibitors of human HePTP phosphatase, primary screen, biochemical, absorbance, leukemia target | inhibition, % at 20 µM | AID 521, 2006 | 110,000 tested, 0.64% active | Tyrosine-protein phosphatase non-receptor type 7 (Homo sapiens), P35236 | recombinant HePTP phosphatase activity, OD absorbance; in the data active means inhibition above about 50%;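 further: plate controls were vehicle for no effect and reference inhibitor for full effect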
* = called active by the depositor; · = no result shown.

SMILES	TNAP act DEA	PLAP activator	E coli WT exp	HePTP inhibitor
CC(=O)Nc1ccc(C(=O)NNC(=O)CCc2ccccc2)cc1	·	1.5	13.0	·
N#CCC(=O)N1CCN(C(c2ccccc2)c2ccccc2)CC1	·	·	·	102.7*
COc1ccc(-c2nnn(CC(=O)N(C3CCCCC3)C(C)C(=O)NC3CCCC3)n2)cc1OC (configuration not stated)	0.9	2*	4.0	10.3
CCc1nc(SCc2ccc(OC)cc2)n[nH]1	·	·	·	-4.7
COc1ccccc1N(CC(=O)N/N=C/c1ccc(OCC(=O)NCc2ccco2)cc1)S(=O)(=O)c1ccc(C)cc1	·	2*	-12.0	·
O=C1NN(c2ccc(Cl)c(Cl)c2)C(=O)/C1=C/c1cccn1-c1ccc([N+](=O)[O-])cc1	·	·	·	5.6
O=C(NNC(=O)C1CCCO1)c1ccccc1Cl (configuration not stated)	·	2*	1.0	·
CCCCCCCNc1nc(OC)nc(N2CCCCC2)n1	·	·	·	-9.8
CCc1ccc(OCCNC(=O)c2ccccc2SCc2ccc(F)cc2)cc1	·	0.9	0.0	·
Cc1c(NC(=O)c2ccc(Cl)c(S(=O)(=O)N3CCOCC3)c2)c(=O)n(-c2ccccc2)n1C	0.9	1.3	-10.0	9.4
COC(=O)c1sc2ccccc2c1N	0.9	1.1	5.0	3.5
CCC(C)N=CC1=C(O)C(C(=O)OC)C(C)(C)CC1=O (configuration not stated)	·	·	·	-20.6
COc1cccc(C2CC(c3ccccc3)Nc3nc(N)nn32)c1 (configuration not stated)	1	·	·	-4.0
CCCCCCCCCCn1c2c(c(=N)c3c1CCC3)CCC2	·	1.2	100.0*	·
CCOc1ccc2nc3c(cc2c1)CN(CCOC)C(=NCCOC)S3	·	1.1	-8.0	·
COC(=O)c1c2nc3ccccc3sc-2cc(=O)c1N	·	·	·	68.2*
O=C1NC(=S)S/C1=C/c1ccc(Sc2ccccc2)o1	·	·	·	87.2*
COc1ccc(CCNC(=O)CCCn2c(SCC#N)nc3ccccc3c2=O)cc1OC	0.9	1	-5.0	8.9
Cc1ccc(C)n1-c1ccc(C(=O)O)c(Cl)c1	·	·	·	102.4*
O=C(NC(=S)NNC(=O)c1cccs1)c1ccco1	·	2.2*	67.0*	·
COc1ccc(CNc2ccc3cn[nH]c3c2)c(OC)c1OC	1.1	2*	-7.0	12.7
Cc1ccc(C)c(N2CCN(C(=O)CC3Sc4ccccc4NC3=O)CC2)c1 (configuration not stated)	1	1.1	-11.0	-1.8
CN(C)C(=O)COn1c(SCC(=O)N(C)C)nc2ccccc2c1=O	0.9	1	-2.0	3.9
Cc1cccc(NC(=O)CN2C(=O)NC(C)(c3ccc4c(c3)OCO4)C2=O)c1 (configuration not stated)	·	0.7	-3.0	·
COC(=O)c1c(-c2ccc(Cl)cc2)csc1N	·	·	·	4.2
SMILES	TNAP act DEA	PLAP activator	E coli WT exp	HePTP inhibitor
Cc1ccc(N2CC(C(=O)N/N=C/c3c(F)cccc3Cl)CC2=O)cc1 (configuration not stated)	·	·	·	0.2
Cc1cc(C)cc(N2C(=O)NC(=O)/C(=C\c3ccc([N+](=O)[O-])o3)C2=O)c1	·	·	·	83.5*
C=CCSc1nnc(-c2ccccc2N=Cc2c(C)[nH]n(-c3ccccc3)c2=O)c(=O)[nH]1	·	2.2*	-9.0	·
O=C(O)C(Cc1ccccc1)n1cccc1 (configuration not stated)	0.9	1	4.0	0.1
CC(NC(=O)COc1ccc(C=C2C(=O)NC(=O)NC2=O)cc1)c1ccccc1 (configuration not stated)	·	·	·	2.0
C=CCn1c2ccccc2c2nnc(SCC(=O)N=C3NC(=O)CS3)nc21	·	·	·	56.2*
O=C(Nc1ccccc1)c1ccccc1N1C(=O)c2ccccc2C1=O	·	·	·	6.5
COc1ccc(NC(=O)c2ccc(Nc3nnc(C)c4ccccc34)cc2)cc1	·	·	·	59.7*
CC(c1ccccc1)N1CCn2c(nc3cc(NC(=O)NC4CCCCC4)ccc32)C1 (configuration not stated)	·	2.9*	-3.0	·
O=C(CSc1ncn[nH]1)Nc1c(F)cc(F)cc1Br	·	2.1*	3.0	·
O=C(COc1ccccc1)Nc1nnc(-c2ccc(Cl)s2)o1	0.8	0.9	55.0*	3.5
CC1=C(C#N)c2nc(N)c(C#N)c(C)c2/C1=C/c1ccc(-c2cccc(C(=O)O)c2)o1	·	·	·	103.2*
Cc1cc(C)c2c(N)c3ccccc3nc2n1	·	1	52.0*	·
O=C(CC1S/C(=N\N=C\c2cccs2)NC1=O)Nc1ccc(C(=O)O)cc1 (configuration not stated)	·	·	·	89.7*
CCCNC(=O)Cc1ncn[nH]1	0.9	0.9	2.0	4.8
CCCCNC(=O)C1CCCN1C(=O)Nc1cccc(OC)c1 (configuration not stated)	0.9	1.1	-1.0	2.5
CC(=O)Nc1nc(SCCCc2ccccc2)n[nH]1	1.1	2.4*	4.0	8.7
Cc1ccc(C)n1-c1ccc(SCC(=O)O)cc1	·	·	·	102.7*
Cc1ccc(C)n1-c1ccc(C(=O)O)c(O)c1	·	·	·	103.1*
O=C1NC(=S)S/C1=C/c1cc(I)c(O)c(I)c1	·	·	·	101.0*
O=C(Nc1nc2ccc(Cl)cc2s1)c1ccc(Br)cc1	·	·	·	-19.8
Cc1cccc(NC(=S)NNC(=O)CC(C)O)c1C (configuration not stated)	·	2*	-1.0	·
Cc1cc(C)cc(NC(=O)c2ccc([N+](=O)[O-])o2)c1	·	·	·	11.5
COc1ccc(CNC(=O)CCCCCn2c(SCC#N)nc3cc4c(cc3c2=O)OCO4)cc1	0.9	2.1*	-2.0	7.7
Fc1cccc(NC(=S)N2CCCCC2)c1	·	1	3.0	·
SMILES	TNAP act DEA	PLAP activator	E coli WT exp	HePTP inhibitor
COc1ccc(Cn2nnnc2C(c2ccccc2)N2CCN(C3CCCC3)CC2)cc1 (configuration not stated)	1	2*	-5.0	-1.1
COc1ccc(-c2n[nH]c3c2C(c2ccc(OC)c(OC)c2)N(c2ccccc2)C3=O)cc1 (configuration not stated)	·	2.4*	-7.0	·
COc1ccc(N2C(=O)NC(=O)/C(=C/c3ccc(-c4ccc(C(=O)O)cc4)o3)C2=O)cc1	·	·	·	10.1
O=C(O)c1ccc2c(c1)C1C=CCC1C(c1cccc([N+](=O)[O-])c1)N2 (configuration not stated)	·	·	·	102.2*
CC(C)(C)c1cc(CCC(=O)NNC(=O)c2ccccc2)cc(C(C)(C)C)c1O	·	·	·	56.4*
COc1ccccc1NC(=O)CN1CCN(Cc2ccccc2)CC1	0.9	1.5	9.0	5.5
Cc1nc(NC(=O)c2cc3c(C)nn(-c4ccccc4)c3s2)sc1C(=O)Nc1ccccc1	·	2.3*	-13.0	·
COc1nsnc1NS(=O)(=O)c1ccc(NC(=S)NC(=O)c2sc3cc(F)ccc3c2Cl)cc1	·	·	·	102.0*
